# Source: PubChem BioAssay (Tox21)
# Inconclusive results are not listed. Calls of active or inactive are those of the source. The call rests on the fitted dose curve.
# Test: qHTS assay to identify small molecule antagonists of the sonic hedgehog signaling (Shh) pathway (AID 1259369); further: nearly all actives have a fitted effect of over 45% in size
# Conditions: NIH/3T3 Gli1-Luc reporter, Shh antagonist, luminescence 24 h; series mostly up to 92.4 µM; activity change, negative = inhibition: at the top concentration
# Excerpt: U.S. Tox21 Program National Center for Advancing Translational Sciences [NCATS] NIH Chemical Genomics Center [NCGC] U.S. Environmental Protection Agency [EPA] National Institutes of Environmental Health Sciences [NIEHS] National Toxicology Program [NTP] U.S. Food and Drug Administration [FDA] Tox21 Assay Overview: The sonic hedgehog (Shh) pathway is essential for normal embryonic development. Dysregulation of the Shh pathway can cause severe developmental defects in organs. Therefore chemicals that interfere with the pathway are potential developmental toxicants. A cell line designated 3T3Gli1-Luc (DMB/OARSA/CFSAN/FDA, Laurel, MD), a NIH/3T3 derived clone containing stably integrated Gli1-Luc reporter is used to detect chemical interference of the Shh pathway, by changes in the expression of the firefly Luc gene under the control of the Gli1 transcriptional response element. This cell line was used to screen Tox21 libraries for identifying and prioritizing the potential developmental toxicants that interfere Shh pathway. Conditioned medium-stimulated mode was used to screen for chemicals inhibiting Shh signaling.
# Tox21 Assay Protocol Summary: 3T3 Gli1-Luc cells were dispensed at 2,000 per well in 5uL of culture medium into white solid bottom 1536-well plates (Greiner Bio-One, Monroe, NC) using a Multidrop Combi (Thermo Scientific, Waltham, MA) dispenser. The assay plates were incubated at 37 C and 5% CO2 for 4hr, and then 23nL of compounds dissolved in DMSO and positive control were transferred using a Pintool station (Wako, San Diego, CA). The compound transfer was followed by the addition of 1ul conditioned medium or assay buffer using two separate tips of Flying Reagent Dispenser (FRD, Aurora Discovery, San Diego, CA). The assay plates were incubated at 37C and 5% CO2 for 24hr. For luciferase read, 4uL of Amplite Luciferase reporter gene assay reagent (AAT Bioquest, Inc. Sunnyvale, CA) was added to each well of the assay plates using FRD and incubated at room temperature for 30min. The luminescence signal was measured using a ViewLux plate reader (Perkin Elmer, Shelton, CT).
# On the % scale 0 is the no-effect control and ±100 the full control effect; potency means the concentration at half of the fitted maximal effect.
SMILES,"activity change, negative = inhibition",Potency
CCOP(=S)(OCC)Oc1nc(Cl)n(C(C)C)n1,14.3% (inactive),–
CC1(C)COP(Oc2ccccc2)OC1,5.55% (inactive),–
Fc1cc(Br)ccc1CBr,8.11% [at 42.5 µM] (inactive),–
O=C(NCO)NCO,10% (inactive),–
CCN(CC)CCOC(=O)C(C)(c1ccccc1)c1ccccc1,-17% [at 42.5 µM] (inactive),–
[O]=[Cd],0.678% (inactive),–
Clc1ccccc1N1CCNCC1,-21.4% [at 42.5 µM] (inactive),–
CCOC(=O)CP(=O)(OCC)OCC,-0.124% (inactive),–
C[N+](C)=CCl,0% (inactive),–
COP(=S)(OC)Oc1c(Cl)cc(C)cc1Cl,26.6% (inactive),–
CCCCc1ccc(O)cc1,-8.99% (inactive),–
CC(C)(C)OC(=O)c1ncn2c1[C@@H]1CCCN1C(=O)c1c(Br)cccc1-2,-22.5% [at 42.5 µM] (inactive),–
ClCCCN1CCN(c2cccc(Cl)c2)CC1,21.9% [at 42.5 µM] (inactive),–
ClC(Cl)(Cl)C(Cl)(Cl)Cl,12% (inactive),–
COC(C)(C)C,16.8% (inactive),–
c1ccc(N2CCNCC2)cc1,12.8% [at 42.5 µM] (inactive),–
CN(C)CCc1ccc(O)cc1,36.2% [at 42.5 µM] (inactive),–
O=[N+]([O-])c1ccc(CBr)cc1,-6.13% (inactive),–
NC(=O)c1cc([N+](=O)[O-])cc([N+](=O)[O-])c1,0.624% [at 42.5 µM] (inactive),–
OCCSCSCCO,0% (inactive),–

SMILES,"activity change, negative = inhibition",Potency
Cc1cc(C)c(C(=O)P(=O)(C(=O)c2c(C)cc(C)cc2C)c2ccccc2)c(C)c1,0.462% (inactive),–
CCS(=O)(=O)C(C)(C)S(=O)(=O)CC,1.87% [at 42.5 µM] (inactive),–
[Cl][Sn]([Cl])([Cl])[Cl],24.5% (inactive),–
O=C1OC(c2ccc(O)c(S(=O)(=O)O)c2)(c2ccc(O)c(S(=O)(=O)O)c2)c2c(Br)c(Br)c(Br)c(Br)c21,31.4% [at 42.5 µM] (inactive),–
CC(C(O)c1ccccc1)N(C)C/C=C/c1ccccc1 (stereo not given),-8.24% [at 42.5 µM] (inactive),–
CN1CCC(O)(c2ccc(F)cc2)C(C(=O)c2ccc(F)cc2)C1 (stereo not given),-24.1% [at 42.5 µM] (inactive),–
N#Cc1ccncc1,51.6% (inactive),–
O=C1c2ccccc2C(=O)c2ccccc21,17.7% [at 19 µM] (inactive),–
CCC(=O)c1ccccc1,0% (inactive),–
Clc1cccc(N2CCNCC2)c1,-8.72% [at 42.5 µM] (inactive),–
CC1=C(C(=O)Nc2ccccc2)S(=O)(=O)CCO1,–,3.06 µM (active)
O=[N+]([O-])c1ccc2c3c(cccc13)CC2,–,21.7 µM (active)
ClCC(Cl)(Cl)Cl,-3.01% (inactive),–
CCCCOC(=O)c1ccccc1C(=O)O,0% (inactive),–
Cc1nc(N)nc(N)n1,4.43% (inactive),–
OCCBr,-18.1% (inactive),–
CN1CCN(C(=O)O[C@H]2c3nccnc3C(=O)N2c2ccc(Cl)cn2)CC1,10.6% [at 42.5 µM] (inactive),–
C#C[C@]1(O)C=C[C@H]2[C@@H]3CCC4=CC(=O)CC[C@@H]4[C@H]3CC[C@@]21CC,–,15 µM (active)
CSc1ccc(C(=O)C(C)(C)N2CCOCC2)cc1,1.46% (inactive),–
CCOP(=S)(OCC)Oc1cc(-c2ccccc2)on1,-0.986% (inactive),–
